Test results from PubChem BioAssay AID1159580 (chemical genetic matrix, 2015).
“And” between values parts separate entries of the source, which are not always exact repeats. Identical values can stand only once. In all, about 5,500 compounds went through this assay and about 2,000 (36%) were called active. Another 18% or so got no clear call; they are omitted. Cut-off read from the data, not from the text of the source: active = normalized growth mostly below about 0.91 (no sharp cut-off); inconclusive = no clear call, values can overlap the other calls; inactive = mostly above about 0.92. This is one part of the list.

Experiment: chemical genetic growth profiling, strain panel (AID 1159580);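 note: tested at 20 µM; growth read once vehicle control cultures reached saturation at 30 °C; 1 = growth at the plate median or of vehicle wells; lower values mean less growth of the strain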
Conditions: S. cerevisiae deletion strains, growth OD

Measured: normalized growth

COc1ccc(OC)c(C(O)C(C)N)c1 (stereo not given)
inactive: locus YAL013W, strain DEP1, stronger effect = lower value 1.02 and 1.01 | locus YAL021C, strain ccr4, stronger effect = lower value 1 | locus YAL026C, strain drs2, stronger effect = lower value 0.993 | locus YAL030W, strain snc1, stronger effect = lower value 0.998 | locus YAL040C, strain CLN3, stronger effect = lower value 0.977 | locus YBL061C, strain skt5, stronger effect = lower value 0.996 | locus YBR009C, strain hhf1, stronger effect = lower value 1.01 | locus YBR021W, strain FUR4, stronger effect = lower value 1.01 | locus YBR023C, strain chs3, stronger effect = lower value 0.998 | locus YBR171W, strain sec66, stronger effect = lower value 0.991 | locus YBR229C, strain ROT2, stronger effect = lower value 1.02 | locus YBR231C, strain swc5, stronger effect = lower value 0.977 | locus YBR279W, strain paf1, stronger effect = lower value 1 | locus YCL011C, strain gbp2, stronger effect = lower value 1.01 | locus YCL016C, strain dcc1, stronger effect = lower value 1.01 | locus YCL029C, strain bik1, stronger effect = lower value 0.99 | locus YCL061C, strain MRC1 (second series), stronger effect = lower value 1.02 | locus YCL061C, strain MRC1, stronger effect = lower value 0.99 | locus YCL069W, strain vba3, stronger effect = lower value 1 | locus YCR088W, strain abp1, stronger effect = lower value 0.998 | locus YDL005C, strain med2, stronger effect = lower value 0.994 | locus YDL035C, strain GPR1, stronger effect = lower value 1.01 | locus YDL040C, strain nat1, stronger effect = lower value 0.996 | locus YDL074C, strain BRE1, stronger effect = lower value 1.05 | locus YDL101C, strain DUN1, stronger effect = lower value 1.03 | locus YDL134C, strain PPH21, stronger effect = lower value 1.03 | locus YDL185W, strain tfp1, stronger effect = lower value 0.988 | locus YDL192W, strain arf1, stronger effect = lower value 0.99 | locus YDR001C, strain nth1, stronger effect = lower value 0.99 | locus YDR069C, strain doa4, stronger effect = lower value 0.999 | locus YDR101C, strain arx1, stronger effect = lower value 0.981 | locus YDR137W, strain rgp1, stronger effect = lower value 1.03 | locus YDR150W, strain NUM1, stronger effect = lower value 1.02 | locus YDR159W, strain sac3, stronger effect = lower value 1.01 | locus YDR162C, strain NBP2, stronger effect = lower value 1.05 | locus YDR195W, strain ref2 0.948 | locus YDR297W, strain sur2, stronger effect = lower value 0.998 | locus YDR318W, strain mcm21, stronger effect = lower value 0.977 | locus YDR334W, strain swr1, stronger effect = lower value 0.993 | locus YDR335W, strain msn5, stronger effect = lower value 0.997 | locus YDR363W, strain ESC2, stronger effect = lower value 1.03 | locus YDR388W, stronger effect = lower value 0.977 | locus YDR392W, strain spt3, stronger effect = lower value 1.01 | locus YDR502C, strain sam2, stronger effect = lower value 1 | locus YEL003W, strain gim4, stronger effect = lower value 1 | locus YEL037C, strain rad23, stronger effect = lower value 0.991 | locus YEL061C, strain CIN8 (second series), stronger effect = lower value 0.983 | locus YEL061C, strain CIN8, stronger effect = lower value 1.01 | locus YER002W, strain NOP16, stronger effect = lower value 0.993 | locus YER015W, strain faa2, stronger effect = lower value 0.99 | locus YER016W, strain bim1, stronger effect = lower value 0.998 | locus YER110C, stronger effect = lower value 0.981 | locus YER111C, strain swi4, stronger effect = lower value 1 | locus YER155C, strain BEM2 (second series), stronger effect = lower value 0.988 | locus YER155C, strain BEM2, stronger effect = lower value 1.01 | locus YER167W, strain BCK2, stronger effect = lower value 1.01 | locus YFR010W, strain ubp6, stronger effect = lower value 0.99 | locus YGL078C, strain dbp3, stronger effect = lower value 0.997 | locus YGL086W, strain mad1, stronger effect = lower value 0.983 | locus YGL167C, strain pmr1, stronger effect = lower value 0.998 | locus YGL173C, strain kem1, stronger effect = lower value 0.991 | locus YGL227W, strain vid30, stronger effect = lower value 0.991 | locus YGL240W, strain doc1, stronger effect = lower value 0.981 | locus YGL248W, strain PDE1, stronger effect = lower value 1.03 | locus YGL253W, strain hxk2, stronger effect = lower value 0.998 | locus YGR078C, strain PAC10, stronger effect = lower value 1.04 | locus YGR135W, strain pre9, stronger effect = lower value 1.03 | locus YGR229C, strain SMI1, stronger effect = lower value 1.03 | locus YGR252W, strain gcn5, stronger effect = lower value 0.947 | locus YHR013C, strain ard1, stronger effect = lower value 0.99 | locus YHR027C, strain rpn1, stronger effect = lower value 1 | locus YHR030C, strain SLT2, stronger effect = lower value 1 and 1.03 | locus YHR079C, strain IRE1 (second series), stronger effect = lower value 0.988 | locus YHR079C, strain IRE1, stronger effect = lower value 1.05 | locus YHR094C, strain hxt1, stronger effect = lower value 0.99 | locus YHR129C, strain ARP1, stronger effect = lower value 1.01 | locus YHR142W, strain chs7, stronger effect = lower value 1.01 | locus YHR200W, strain rpn10, stronger effect = lower value 0.993 | locus YIL066C, strain RNR3, stronger effect = lower value 1.01 | locus YIL073C, strain SPO22, stronger effect = lower value 1 | locus YIL125W, strain kgd1, stronger effect = lower value 0.995 | locus YIR030C, strain dcg1, stronger effect = lower value 0.988 | locus YJL092W, strain hpr5, stronger effect = lower value 0.997 | locus YJL095W, strain BCK1 (second series), stronger effect = lower value 0.997 | locus YJL095W, strain BCK1, stronger effect = lower value 1.04 and 1.03 | locus YJL115W, strain asf1, stronger effect = lower value 0.99 | locus YJL129C, strain trk1, stronger effect = lower value 0.997 | locus YJL134W, strain LCB3, stronger effect = lower value 1.01 | locus YJL154C, strain vps35, stronger effect = lower value 0.998 | locus YJL164C, strain tpk1, stronger effect = lower value 1.01 | locus YJL166W, strain qcr8, stronger effect = lower value 0.974 | locus YJL168C, strain set2, stronger effect = lower value 0.989 | locus YJL187C, strain SWE1 (second series), stronger effect = lower value 1.02 | locus YJL187C, strain SWE1, stronger effect = lower value 1 | locus YJR043C, strain POL32, stronger effect = lower value 0.977
